Reference: PubChem BioAssay (NCATS)
Results filed as inconclusive are left out. The source made the active and inactive calls. Calls come from the whole dose curve; as a rule, active = well fitted cell-killing curve with a large enough effect; inconclusive = small, poorly fitted or top-dose-only effect; inactive = flat fitted curve, though single readings scatter.

assay: Cell Viability - LYMP2-010 (AID 981); settings: LYMP2-010 lymphoblastoid cell viability, qHTS; series mostly up to 92.2 µM; note: nearly all actives have a fitted effect of over 55% in size
Excerpt: NIH Chemical Genomics Center [NCGC]
NIH Molecular Libraries Screening Centers Network [MLSCN]
National Institutes of Environmental Health Sciences [NIEHS]
National Toxicology Program [NTP]
We have developed a 1536-well cell-based assay for quantitative high throughput screening (qHTS) against a number of cell lines to determine in vitro cytotoxicity of small molecules. This particular assay uses a human lymphoblastoid cell line (LYMP2-010) purchased from Coriell Institute for Medical Research.
NCGC Assay Protocol Summary:
The CellTiter-Glo luminescent cell viability assay (Promega) is a homogeneous method to measure the number of viable cells in culture. The end point readout of this assay is based on quantitation of intracellular ATP, an indicator of metabolic activity, using the luciferase reaction. Luciferase catalyzes the oxidation of beetle Luciferin to oxyluciferin and light in the presence of ATP. The luminescent signal is proportional to amount of ATP present.
Using the CellTiter-Glo luminescent cell viability assay, the amount of cellular ATP was measured in the lymphoblastoid cell line with complete culture medium following compound treatment for 24 hours. The assay was performed in opaque white Kalypsys 1536-well plates. In the screen, tetraoctylammonium bromide was used as positive control. Library compounds were measured for their ability to cause acute toxicity in the cell line, as reflected by a decrease in intracellular ATP levels, in a concentration-dependent manner. […] AC50 values were determined from concentration-response data modeled with the standard Hill equation.
qHTS protocol for CellTiter Glo lymphoblastoid cellular assay
[Step] [Parameter] [Value] [Description]
1. Reagent; 5 uL; 2500 lymphoblastoid cells/well
2. Time; 5 hr; 37 C incubation
4. Controls; 23 nL; Tetraoctylammonium bromide 6.4pM to 92 uM
5. Time; 24 hr; 37 C incubation
6. Reagent; 5 uL; CellTiter Glo reagent
7. Time; 30 min; Room Temperature
8. Detection; Luminescence; Viewlux plate reader
Keywords: cell viability, cytotoxicity, lymphoblastoid cell line, luminescence, NTPHTS, NTPHTS_NCGC, NIEHS, DSSTox, MLSMR, MLSCN, NIH Roadmap, qHTS, NCGC

Q: With `Cc1cn([C@H]2C=C[C@@H](CO)O2)c(=O)[nH]c1=O` as the compound, how does the outcome read?
A: inactive

Q: Which outcome does the source give for `CCC1(c2ccccc2)C(=O)NCNC1=O` here?
A: inactive

Q: For `COc1ccc2c(c1)c(CC(=O)O)c(C)n2C(=O)c1ccc(Cl)cc1`, which outcome is on record?
A: inactive

Q: With `Cc1cn([C@H]2C[C@H](N=[N+]=[N-])[C@@H](CO)O2)c(=O)[nH]c1=O` as the compound, how does the outcome read?
A: inactive

Q: With `NS(=O)(=O)c1cc2c(cc1Cl)NCNS2(=O)=O` as the compound, how does the outcome read?
A: inactive

Q: For `Cn1c(=O)c2[nH]cnc2n(C)c1=O`, which outcome is on record?
A: inactive

Q: With `COc1ccc2[nH]cc(CCNC(C)=O)c2c1` as the compound, how does the outcome read?
A: inactive

Q: With `Nc1ccn([C@H]2CC[C@@H](CO)O2)c(=O)n1` as the compound, how does the outcome read?
A: inactive

Q: With `N[C@@H](Cc1c[nH]c2ccc(O)cc12)C(=O)O` as the compound, how does the outcome read?
A: inactive

Q: With `Cn1c(=O)c2c(ncn2C)n(C)c1=O` as the compound, how does the outcome read?
A: inactive

Q: With `Nc1c2c(nc3ccccc13)CCCC2` as the compound, how does the outcome read?
A: inactive

Q: For `CC(C)NCC(O)c1ccc(O)c(O)c1` (stereo unspecified), which outcome is on record?
A: inactive

Q: With `Cc1ccc(-c2cc(C(F)(F)F)nn2-c2ccc(S(N)(=O)=O)cc2)cc1` as the compound, how does the outcome read?
A: inactive

Q: With `NCCS(=O)(=O)O` as the compound, how does the outcome read?
A: inactive

Q: For `CC(C)C(=O)Nc1ccc([N+](=O)[O-])c(C(F)(F)F)c1`, which outcome is on record?
A: inactive

Q: With `Clc1ccc(C(c2ccccc2Cl)C(Cl)Cl)cc1` (stereo unspecified) as the compound, how does the outcome read?
A: inactive
